For orientation: ΔTm means the change in melting temperature against a reference sample.

Sequence of Glycogen synthase kinase-3 beta (Homo sapiens) (P49841 whole entry, looked up): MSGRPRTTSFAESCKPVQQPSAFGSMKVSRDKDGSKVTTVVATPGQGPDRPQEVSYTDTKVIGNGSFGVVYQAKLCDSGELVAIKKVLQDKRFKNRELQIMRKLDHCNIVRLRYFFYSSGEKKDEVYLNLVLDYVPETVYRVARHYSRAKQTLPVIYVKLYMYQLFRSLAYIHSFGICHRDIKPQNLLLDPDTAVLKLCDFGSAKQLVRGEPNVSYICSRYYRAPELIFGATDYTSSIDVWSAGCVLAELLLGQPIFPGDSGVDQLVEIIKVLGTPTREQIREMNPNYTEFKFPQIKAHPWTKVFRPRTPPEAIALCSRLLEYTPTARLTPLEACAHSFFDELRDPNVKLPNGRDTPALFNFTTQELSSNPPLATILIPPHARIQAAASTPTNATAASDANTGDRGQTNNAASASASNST

The first assay deals with Casein kinase I isoform delta (Homo sapiens) (UniProt P48730). The conditions noted are these: Compound concentration 20.0 uM, Protein concentration 2.0 uM, Result type QC Liability.
Sequence of Casein kinase I isoform delta (Homo sapiens) (P48730 whole entry, looked up, canonical isoform): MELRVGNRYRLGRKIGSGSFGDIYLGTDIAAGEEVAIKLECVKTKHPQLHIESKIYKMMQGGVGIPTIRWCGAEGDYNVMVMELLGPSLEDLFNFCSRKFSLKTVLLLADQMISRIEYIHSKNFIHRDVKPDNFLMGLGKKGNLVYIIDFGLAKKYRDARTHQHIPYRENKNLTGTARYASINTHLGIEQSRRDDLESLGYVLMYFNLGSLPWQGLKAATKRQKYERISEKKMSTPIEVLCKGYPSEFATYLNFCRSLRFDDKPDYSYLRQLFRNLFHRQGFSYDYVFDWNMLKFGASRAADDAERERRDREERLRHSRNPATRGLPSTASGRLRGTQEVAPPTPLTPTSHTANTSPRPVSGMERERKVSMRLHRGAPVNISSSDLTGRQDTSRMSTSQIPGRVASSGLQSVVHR
Take `COc1ccc(-c2cc3c(C)nc(N)nc3n([C@H]3CC[C@H](OCCO)CC3)c2=O)cn1`: the ΔTm is -0.16 °C.
Same read-out and setting: the result for `COc1cc(C(=O)NCCOCCOCCOCC(=O)N[C@H](C(=O)N2C[C@H](O)C[C@H]2C(=O)NCc2ccc(-c3scnc3C)cc2)C(C)(C)C)ccc1Nc1ncc(C(F)(F)F)c(Oc2cccc3c2C(=O)CC3)n1` reads 0.41 °C; that for `CN1CCc2cc(Nc3ncc(C(F)(F)F)c(NCc4cc[nH]n4)n3)ccc2C1`, 2.14 °C; that for `CSc1nc2c(c(=O)n(C)c(=O)n2C)n1C`, 0.33 °C.
On the same count and under the same terms, to `N[C@@H](CC(=O)O)Cn1nnc(-c2ccc(Oc3ncc(Cl)cc3F)cc2)n1` belongs -0.24 °C; to `CCCCc1oc2ccccc2c1C(=O)c1cc(I)c(OCCN(CC)CC)c(I)c1`, 0.32 °C; to `CCc1nc(-c2cccc(C)c2)c(-c2ccncc2)s1`, 3.88 °C.
Still for that read-out and setting: the result for `Cn1cc(-c2ccc(-c3cncc(Cl)c3N3CCC4(CCNC4=O)CC3)cc2)cn1` reads -0.23 °C; that for `CCn1c(-c2nonc2N)nc2ccccc21`, 0.5 °C; that for `O=C(Nc1ccc(C(O)(C(F)(F)F)C(F)(F)F)cc1)c1ccc(C(F)(F)F)cc1`, 1.47 °C.
For `CC(=O)c1c(C)c2cnc(Nc3ccc(N4CCN(CCCCNC(=O)COc5cccc6c5C(=O)N(C5CCC(=O)NC5=O)C6=O)CC4)cn3)nc2n(C2CCCC2)c1=O` (stereo not drawn), the thermal shift (ΔTm) was determined as 0.26 °C.
Still for that read-out and setting: to `CC(C)c1cnn2c(NCc3ccccc3)cc(NCCCCCCN)nc12` belongs 2.94 °C.
As to `CC(=O)c1c(C)c2cnc(Nc3ccn(C)n3)nc2n(C2CCCC2)c1=O`, the ΔTm is -0.59 °C.
On the same count and under the same terms, the result for `COCc1c(-c2cc3cc(C)cc(OC)c3s2)c2c(N)ncnn2c1CN[C@@H]1CCNC1=O` reads 0.29 °C.
Still for that read-out and setting: to `CC1CCN(c2ccnc(NCc3cn(C)cn3)n2)CC1` belongs 0.29 °C.
The same measure, in the same setting: the result for `NCCCc1c(C(=O)O)[nH]c2ccc(C(=O)Nc3ccccc3)cc12` reads 0.53 °C; that for `COCCOCn1c(S(C)(=O)=O)nc2c1c(=O)n(C)c(=O)n2C`, -0.13 °C.
As to `CN1C(=O)Cc2ccc(-c3ccc(C[C@@H](C#N)NC(=O)[C@@H]4N[C@H]5CC[C@@H]4C5)c(F)c3)cc21`, the ΔTm was determined as 0.17 °C.
Still for that read-out and setting: the result for `C=C1/C(=C\C=C2/CCC[C@]3(C)[C@@H]([C@H](C)CCCC(C)(C)O)CC[C@@H]23)C[C@@H](O)C[C@@H]1O` reads 0 °C; that for `CN1Cc2nccc(-c3cn(C)nc3-c3ccc(F)cc3)c2C1=O`, 8 °C; that for `CC(C)[C@H](CO)Nc1nc(Nc2ccc(C(=O)O)c(Cl)c2)c2ncn(C(C)C)c2n1`, 2.59 °C.
On the same count and under the same terms, the result for `COc1cc2c(cc1CC=C(C)C)C(=O)C[C@@H](c1ccc(O)cc1)O2` reads 1.23 °C; that for `c1ccc2c(-c3coc4cc(-c5ccc(N6CCNCC6)cc5)cnc34)ccnc2c1`, 1.09 °C; that for `CCn1ccc(Nc2ncc3c(n2)-c2c(nn(C)c2-c2ccc(-c4cnn(C)c4)cc2Cl)CC3)n1`, 2.25 °C.
The same measure, in the same setting: the result for `O=C(O)c1ccnc(N2CC(O)(c3ccc(OCc4c(-c5c(Cl)cccc5Cl)noc4C4CC4)cc3Cl)C2)c1` reads 0.41 °C.
On to `COc1cc(C(=O)NCCOCCOCCOCC(=O)N[C@H](C(=O)N2C[C@@H](O)C[C@H]2C(=O)NCc2ccc(-c3scnc3C)cc2)C(C)(C)C)ccc1Nc1ncc(C(F)(F)F)c(Oc2cccc3c2C(=O)CC3)n1`, for which the ΔTm was determined as 0.94 °C.
Same read-out and setting: to `CC(C)(O)CNC(=O)N1C(=O)N(c2cccc(C(F)(F)F)c2)C2=C(C(=O)CC2)[C@@H]1c1ccc(C#N)cc1` belongs 0.18 °C.
On to `COc1cc(Oc2nc(-c3ccc(NC(=O)C4CCOC4)cc3)nn3c(C)nc(C)c23)cc(OC)c1OC` (stereo not drawn), for which the ΔTm is 0.03 °C.
As to `COc1cc(-c2cc3ncccc3c(O[C@@H](C)[C@H]3CNC(=O)C3)n2)cc(OC)c1OC`, the thermal shift (ΔTm) is 1.43 °C.
In the case of `O=C(Nc1ccc(Cl)c(-c2ccccn2)c1)c1cccc(COc2ccc(Br)cc2CNCCO)c1`, the thermal shift (ΔTm) turned out to be 0.55 °C.
As for `CN[C@@H](C)C(=O)N[C@H]1CN(C(=O)CC(C)C)CC[C@H]2CC[C@@H](C(=O)NC(c3ccccc3)c3ccccc3)N2C1=O`, the ΔTm came out at 0.05 °C.
Take `CC(C)(C)NC(=O)c1cncn1C1CCN(c2ccc(-c3nnc(C(F)(F)F)o3)cn2)CC1`: the shift in melting temperature (ΔTm) was 0.21 °C.
In the case of `CN(C)C(=O)Cn1cc(-c2nc(C3(c4ccc(-c5cnc(N)nc5)cc4)CC3)no2)cn1`, the ΔTm came out at 0.13 °C.
On the same count and under the same terms, the result for `C[S+]([O-])c1ccc(-c2nc(-c3cccc(I)c3)c(-c3ccncc3)[nH]2)cc1` (stereo not drawn) reads 2.61 °C.
The same measure, in the same setting: to `CCc1ccccc1C(=O)Nc1n[nH]c2c(C)c(F)c(C3C(C#N)=C(C)N(C)C(C)=C3C#N)cc12` belongs 0.67 °C; to `CC1CCN(C(=O)[C@@H](CCn2cccc2C#N)NS(=O)(=O)c2cccc3[nH]ccc23)CC1`, 0.33 °C.
`N[C@@H]1CCCC[C@H]1Oc1ccc2ncc(-c3cc4ccccc4o3)n2n1`: the thermal shift (ΔTm) stood at 1.01 °C.
Turning to `CC(=O)N1CCC(c2ccc(C(=O)NC(=N)N)cc2C(F)(F)F)CC1`, the ΔTm worked out at 0.37 °C.
On the same count and under the same terms, the result for `Cc1sc(C(=O)c2cncnc2N[C@@H]2C[C@H](COS(N)(=O)=O)[C@@H](O)C2)cc1[C@@H]1NCCc2ccc(Cl)cc21` reads -0.59 °C.

A further assay concerns the target Glycogen synthase kinase-3 beta (Homo sapiens) (UniProt P49841). Particulars: Compound concentration 20.0 uM, Protein concentration 2.0 uM, Result type QC Liability.
On to `COc1ccc(-c2cc3c(C)nc(N)nc3n([C@H]3CC[C@H](OCCO)CC3)c2=O)cn1`, for which the ΔTm was -0.85 °C.
In the case of `COc1cc(C(=O)NCCOCCOCCOCC(=O)N[C@H](C(=O)N2C[C@H](O)C[C@H]2C(=O)NCc2ccc(-c3scnc3C)cc2)C(C)(C)C)ccc1Nc1ncc(C(F)(F)F)c(Oc2cccc3c2C(=O)CC3)n1`, the ΔTm was 0 °C.
Still for that read-out and setting: the result for `CN1CCc2cc(Nc3ncc(C(F)(F)F)c(NCc4cc[nH]n4)n3)ccc2C1` reads 6.33 °C; that for `CSc1nc2c(c(=O)n(C)c(=O)n2C)n1C`, -0.85 °C.
Same read-out and setting: the result for `N[C@@H](CC(=O)O)Cn1nnc(-c2ccc(Oc3ncc(Cl)cc3F)cc2)n1` reads 0.34 °C; that for `CCCCc1oc2ccccc2c1C(=O)c1cc(I)c(OCCN(CC)CC)c(I)c1`, -0.84 °C; that for `CCc1nc(-c2cccc(C)c2)c(-c2ccncc2)s1`, 3.39 °C.
On the same count and under the same terms, the result for `Cn1cc(-c2ccc(-c3cncc(Cl)c3N3CCC4(CCNC4=O)CC3)cc2)cn1` reads 6.99 °C.
In the case of `CCn1c(-c2nonc2N)nc2ccccc21`, the ΔTm was 4.22 °C.
As to `O=C(Nc1ccc(C(O)(C(F)(F)F)C(F)(F)F)cc1)c1ccc(C(F)(F)F)cc1`, the shift in melting temperature (ΔTm) is -0.34 °C.
Take `CC(=O)c1c(C)c2cnc(Nc3ccc(N4CCN(CCCCNC(=O)COc5cccc6c5C(=O)N(C5CCC(=O)NC5=O)C6=O)CC4)cn3)nc2n(C2CCCC2)c1=O` (stereo not drawn): the ΔTm was determined as 0.7 °C.
Regarding `CC(C)c1cnn2c(NCc3ccccc3)cc(NCCCCCCN)nc12`, the ΔTm is -0.56 °C.
Still for that read-out and setting: the result for `CC(=O)c1c(C)c2cnc(Nc3ccn(C)n3)nc2n(C2CCCC2)c1=O` reads 2.32 °C; that for `COCc1c(-c2cc3cc(C)cc(OC)c3s2)c2c(N)ncnn2c1CN[C@@H]1CCNC1=O`, -0.7 °C.
In the case of `CC1CCN(c2ccnc(NCc3cn(C)cn3)n2)CC1`, the thermal shift (ΔTm) was -0.33 °C.
On the same count and under the same terms, the result for `NCCCc1c(C(=O)O)[nH]c2ccc(C(=O)Nc3ccccc3)cc12` reads -0.39 °C; that for `COCCOCn1c(S(C)(=O)=O)nc2c1c(=O)n(C)c(=O)n2C`, -0.24 °C.
In the case of `CN1C(=O)Cc2ccc(-c3ccc(C[C@@H](C#N)NC(=O)[C@@H]4N[C@H]5CC[C@@H]4C5)c(F)c3)cc21`, the shift in melting temperature (ΔTm) was -0.31 °C.
As to `C=C1/C(=C\C=C2/CCC[C@]3(C)[C@@H]([C@H](C)CCCC(C)(C)O)CC[C@@H]23)C[C@@H](O)C[C@@H]1O`, the ΔTm was -6.39 °C.
Turning to `CN1Cc2nccc(-c3cn(C)nc3-c3ccc(F)cc3)c2C1=O`, the ΔTm was -0.07 °C.
On the same count and under the same terms, the result for `CC(C)[C@H](CO)Nc1nc(Nc2ccc(C(=O)O)c(Cl)c2)c2ncn(C(C)C)c2n1` reads 2.37 °C; that for `COc1cc2c(cc1CC=C(C)C)C(=O)C[C@@H](c1ccc(O)cc1)O2`, -0.03 °C.
Same read-out and setting: the result for `c1ccc2c(-c3coc4cc(-c5ccc(N6CCNCC6)cc5)cnc34)ccnc2c1` reads -0.47 °C; that for `CCn1ccc(Nc2ncc3c(n2)-c2c(nn(C)c2-c2ccc(-c4cnn(C)c4)cc2Cl)CC3)n1`, 5.78 °C.
The same measure, in the same setting: to `O=C(O)c1ccnc(N2CC(O)(c3ccc(OCc4c(-c5c(Cl)cccc5Cl)noc4C4CC4)cc3Cl)C2)c1` belongs -0.81 °C; to `COc1cc(C(=O)NCCOCCOCCOCC(=O)N[C@H](C(=O)N2C[C@@H](O)C[C@H]2C(=O)NCc2ccc(-c3scnc3C)cc2)C(C)(C)C)ccc1Nc1ncc(C(F)(F)F)c(Oc2cccc3c2C(=O)CC3)n1`, 0 °C.
With `CC(C)(O)CNC(=O)N1C(=O)N(c2cccc(C(F)(F)F)c2)C2=C(C(=O)CC2)[C@@H]1c1ccc(C#N)cc1`, the ΔTm is -0.62 °C.
With `COc1cc(Oc2nc(-c3ccc(NC(=O)C4CCOC4)cc3)nn3c(C)nc(C)c23)cc(OC)c1OC` (stereo not drawn), the ΔTm is -0.39 °C.
Still for that read-out and setting: to `COc1cc(-c2cc3ncccc3c(O[C@@H](C)[C@H]3CNC(=O)C3)n2)cc(OC)c1OC` belongs -0.57 °C.
On the same count and under the same terms, the result for `O=C(Nc1ccc(Cl)c(-c2ccccn2)c1)c1cccc(COc2ccc(Br)cc2CNCCO)c1` reads -0.89 °C; that for `CN[C@@H](C)C(=O)N[C@H]1CN(C(=O)CC(C)C)CC[C@H]2CC[C@@H](C(=O)NC(c3ccccc3)c3ccccc3)N2C1=O`, -0.59 °C; that for `CC(C)(C)NC(=O)c1cncn1C1CCN(c2ccc(-c3nnc(C(F)(F)F)o3)cn2)CC1`, -0.09 °C.
As to `CN(C)C(=O)Cn1cc(-c2nc(C3(c4ccc(-c5cnc(N)nc5)cc4)CC3)no2)cn1`, the ΔTm was -0.37 °C.
Same read-out and setting: to `C[S+]([O-])c1ccc(-c2nc(-c3cccc(I)c3)c(-c3ccncc3)[nH]2)cc1` (stereo not drawn) belongs 5.08 °C.
The same measure, in the same setting: the result for `CCc1ccccc1C(=O)Nc1n[nH]c2c(C)c(F)c(C3C(C#N)=C(C)N(C)C(C)=C3C#N)cc12` reads 8.17 °C.
Regarding `CC1CCN(C(=O)[C@@H](CCn2cccc2C#N)NS(=O)(=O)c2cccc3[nH]ccc23)CC1`, the ΔTm is -0.44 °C.
In the case of `N[C@@H]1CCCC[C@H]1Oc1ccc2ncc(-c3cc4ccccc4o3)n2n1`, the ΔTm is 4.43 °C.
The same measure, in the same setting: to `CC(=O)N1CCC(c2ccc(C(=O)NC(=N)N)cc2C(F)(F)F)CC1` belongs -0.64 °C; to `Cc1sc(C(=O)c2cncnc2N[C@@H]2C[C@H](COS(N)(=O)=O)[C@@H](O)C2)cc1[C@@H]1NCCc2ccc(Cl)cc21`, 0.3 °C.

The values above are taken from ChEMBL document CHEMBL5308504, “Tm Shift (DSF) assay results for EUbOPEN Chemogenomics Library” (2023).
